Assay outcomes as filed in PubChem BioAssay.
An excerpt weighted towards active compounds, which were near 3.4% of everything screened.
FBPA Giardia inh: Giardia lamblia aldolase inhibition; A8B2U2; purified Giardia FBPA; Potency, µM (top dose mostly 59.6 µM), without a hit: at the top dose activity, negative = inhibition, hits mostly inhibitors; 290,000 compounds, 0.71% hits; AID 2451; further: nearly all actives have a fitted effect of over 55% in size
Target sequence (A8B2U2 whole entry, looked up): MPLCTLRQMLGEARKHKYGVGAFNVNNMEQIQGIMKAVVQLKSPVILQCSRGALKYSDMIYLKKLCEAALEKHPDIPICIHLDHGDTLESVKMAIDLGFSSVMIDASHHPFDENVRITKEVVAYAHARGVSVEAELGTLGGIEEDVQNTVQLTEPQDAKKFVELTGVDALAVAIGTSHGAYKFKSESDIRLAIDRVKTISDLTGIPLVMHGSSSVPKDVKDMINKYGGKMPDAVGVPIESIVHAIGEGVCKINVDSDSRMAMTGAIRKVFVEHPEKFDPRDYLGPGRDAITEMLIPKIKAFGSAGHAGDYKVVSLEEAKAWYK
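40 nM FBPA preincubated 10 min at RT with compound (up to 57.5 uM final), then substrate plus GAPDH/TPI/NAD/arsenate coupling and diaphorase/resazurin added. Fluorescence read after 20 min at RT, 525/598 nm.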
RE007 growth inh: less growth of the S. pombe RE007 Vpr strain; S. pombe RE007 Vpr strain, BacTiter-Glo ATP luminescence, 24 h; Potency, µM (titrated, usually from 92.2 µM), for inactives: at the highest dose activity change, negative = less growth, actives largely listed as inhibitors; 360,000 compounds, 0.21% hits; active means well fitted falling curve with a large enough effect; inconclusive means small, poorly fitted or top-dose-only effect; inactive means no such curve, though single readings can be large or run the other way; further: nearly all actives have a fitted effect of over 50% in size
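Fission yeast strain RE007, carrying one chromosomally integrated HIV-1 vpr copy, was seeded at OD 0.01 in PMG+AL medium with 23 nL pinned compound. After 24 h at 30 °C and 99% humidity, viability was read by BacTiter-Glo luminescence.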
Sm TGR inh: blocks Schistosoma mansoni thioredoxin glutathione reductase; purified TGR, DTNB reduction, TNB absorbance 405 nm; Q962Y6; AID 485364; 360,000 compounds, 3% hits; Potency, µM (highest dose often 114 µM), inactives show top-dose activity change, negative = inhibition, usual class: inhibitors; further: nearly all actives have a fitted effect of over 60% in size
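Kinetic colorimetric format: TGR-catalysed, NADPH-driven DTNB reduction monitored via TNB absorbance. Enzyme dispensed at 20 nM; compound exposure 15 min at room temperature before reaction start.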
AmpC inh no detg: inhibitors of E. coli AmpC beta-lactamase without detergent; Potency, µM (highest dose often 57.1 µM), without a hit: at the top dose activity change, negative = inhibition, actives largely listed as inhibitors; AmpC nitrocefin hydrolysis, absorbance 480 nm, 0.0001% Triton; 330,000 compounds, 0.52% hits;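 further: plate controls were no compound for no effect and no enzyme for full effect; nearly all actives have a fitted effect of over 20% in size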
Target sequence (P00811 whole entry, looked up): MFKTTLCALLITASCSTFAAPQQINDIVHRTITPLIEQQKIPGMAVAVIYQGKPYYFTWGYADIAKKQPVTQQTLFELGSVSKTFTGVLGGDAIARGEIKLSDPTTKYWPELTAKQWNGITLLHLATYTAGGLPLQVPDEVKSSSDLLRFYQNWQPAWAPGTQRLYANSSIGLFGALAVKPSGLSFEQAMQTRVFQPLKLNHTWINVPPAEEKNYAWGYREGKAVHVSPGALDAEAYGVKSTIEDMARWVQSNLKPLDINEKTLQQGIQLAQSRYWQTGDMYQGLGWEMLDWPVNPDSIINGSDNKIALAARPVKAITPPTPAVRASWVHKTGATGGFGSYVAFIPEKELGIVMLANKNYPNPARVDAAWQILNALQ
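20 mM phosphate pH 7.0 + 0.01% (detergent screen) or 0.0001% Triton X-100; 5.3 nM AmpC reagent; cpd preinc 15 min RT; nitrocefin (800 uM stock) to start; A480 q20 s × 4 min; Activity was normalised to no-enzyme and no-compound control wells.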
AmpC detergent: AmpC beta-lactamase inhibition with detergent present; P00811; AID 485294; 370,000 compounds, 0.041% hits; AmpC hydrolysis of nitrocefin, absorbance 480 nm, 0.01% Triton; Potency, µM (top dose mostly 114 µM), inactives show at the top dose activity change, negative = inhibition, usual class: inhibitors;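 further: 0% = no-compound wells and -100% = no-enzyme wells; nearly all actives have a fitted effect of over 25% in size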
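AmpC (5.3 nM in the dispensed reagent) in 20 mM phosphate pH 7.0 with 0.01% (detergent screen) or 0.0001% Triton X-100 was preincubated with compounds for 15 min at room temperature. Nitrocefin was then added from an 800 uM solution, and hydrolysis was followed at 480 nm.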
* = called active by the depositor; [ ] = remark or other dose. Unless noted, the call rests on the fitted dose curve; in most records, active means well fitted curve in the direction sought with a large enough effect; inconclusive means small, poorly fitted or top-dose-only effect, or another doubt; inactive means no such curve, though single readings can be large; an effect the other way counts as inactive or inconclusive. Unless noted, on the % scale 0 is the no-effect control and ±100 the full control effect; potency means the concentration at half of the fitted maximal effect.

How did Cc1nnc(N/N=C/c2ccco2)n1N do in these assays?
FBPA Giardia inh: 20µM*; RE007 growth inh: -9%; Sm TGR inh: -6%; AmpC inh no detg: -8%; AmpC detergent: -8%

How did C=CCOC(=O)/C(=C/c1cccc2ccccc12)NC(=O)c1ccccc1 do in these assays?
FBPA Giardia inh: -4%; RE007 growth inh: 5%; Sm TGR inh: 3%; AmpC inh no detg: 13µM*; AmpC detergent: inconclusive

Results for Cc1ccc(S(=O)(=O)n2nc(OC(=O)c3cccs3)cc2N)cc1 ?
FBPA Giardia inh: -1%; RE007 growth inh: 5%; Sm TGR inh: -24%; AmpC inh no detg: -24%; AmpC detergent: -5%

What do the screens show for `O=C(CCl)NC1CCCc2ccccc21` (stereo not given)?
FBPA Giardia inh: -1%; RE007 growth inh: -5%; Sm TGR inh: 25µM*; AmpC inh no detg: -9%; AmpC detergent: 7%

How did CCOc1cc(/C=C2/C(=O)ON=C2C)ccc1OCc1ccccc1 do in these assays?
FBPA Giardia inh: -15%; RE007 growth inh: -1%; Sm TGR inh: 50µM*; AmpC inh no detg: -3%; AmpC detergent: -9%

What do the screens show for `O=C(Nc1cccc(OC(=O)c2ccc(Br)o2)c1)c1ccccc1`?
RE007 growth inh: 5%; Sm TGR inh: -7%; AmpC inh no detg: -41%; AmpC detergent: 3%

What do the screens show for `CC(NC(=O)c1ccco1)C1CCCO1` (stereo not given)?
FBPA Giardia inh: 5%; RE007 growth inh: -16%; Sm TGR inh: 5%; AmpC inh no detg: -8%; AmpC detergent: -9%

Results for C=CCSc1nnc(Cc2cc(=O)[nH]c(=O)[nH]2)n1-c1cc(C)ccc1C ?
FBPA Giardia inh: -7%[12.9 µM]; RE007 growth inh: 8%; Sm TGR inh: 22µM*; AmpC inh no detg: 0%; AmpC detergent: -11%

Results for Cc1ccc(C2/C(=C(\O)c3c(C)nc4ccccn34)C(=O)C(=O)N2CCN(C)C)o1 (stereo not given) ?
FBPA Giardia inh: -24%; RE007 growth inh: 86%; Sm TGR inh: 32µM*; AmpC inh no detg: -7%; AmpC detergent: -7%

What do the screens show for `CCOc1ccc(NC(=O)c2c(NCc3cc(OC)c(OC)cc3OC)sc3c2CCCC3)cc1`?
Sm TGR inh: -27%; AmpC detergent: -7%

What do the screens show for `Cn1cccc1/C=C1\Cc2ccccc2C1=O`?
FBPA Giardia inh: -5%; RE007 growth inh: -18%; Sm TGR inh: 3%; AmpC inh no detg: -13%; AmpC detergent: inconclusive

Results for Cc1ccc(S(=O)(=O)c2nc(Nc3nccs3)sc2Cl)cc1 ?
FBPA Giardia inh: -1%; RE007 growth inh: 15%; Sm TGR inh: -2%; AmpC inh no detg: -45%; AmpC detergent: inconclusive

How did CC(=O)c1ccc(N2C(=O)C3C(C2=O)C(C(=O)c2ccc(Cl)cc2)N2CCCC32)cc1 (stereo not given) do in these assays?
FBPA Giardia inh: -9%; RE007 growth inh: -7%; Sm TGR inh: 13µM*; AmpC inh no detg: -22%; AmpC detergent: inconclusive

How did COc1ccc(OC)c2sc(N3CCN(C(=O)c4ccco4)CC3)nc12 do in these assays?
Sm TGR inh: 0%; AmpC detergent: -1%

Results for CCOC(=O)COc1cccc2c(=O)n(CC(=O)N3CCCCC3)ccc12 ?
FBPA Giardia inh: 0%; RE007 growth inh: -2%; Sm TGR inh: 8%; AmpC inh no detg: 1%; AmpC detergent: 9%

How did O=C(O)/C=C/c1cn(-c2ccccc2)nc1-c1cc2ccccc2oc1=O do in these assays?
FBPA Giardia inh: 7%; RE007 growth inh: 5%; Sm TGR inh: -11%; AmpC inh no detg: -19%; AmpC detergent: 2%

Results for FC(F)(F)c1cccc(N2CCN(C(=S)NC3CCCCC3)CC2)c1 ?
FBPA Giardia inh: 5%; RE007 growth inh: inconclusive; Sm TGR inh: -6%; AmpC inh no detg: -40%; AmpC detergent: -11%

What do the screens show for `Cc1cccc(NS(=O)(=O)c2ccc3c(c2)[C@H]2C=CC[C@H]2[C@@H](c2ccc(F)cc2)N3)c1`?
Sm TGR inh: -4%; AmpC detergent: 1%

How did Cc1ccc(C(=O)/C=C/c2ccco2)c(O)c1 do in these assays?
FBPA Giardia inh: -5%; RE007 growth inh: -21%; Sm TGR inh: 45µM*; AmpC inh no detg: -46%; AmpC detergent: -2%

How did CCCOc1ccc(N2C(=O)CC(N(Cc3ccco3)C(=O)CC)C2=O)cc1 (stereo not given) do in these assays?
FBPA Giardia inh: 4%; RE007 growth inh: -11%; Sm TGR inh: 14µM*; AmpC inh no detg: 17%; AmpC detergent: 2%

Results for O=C(NCc1cccnc1)/C(=C\c1ccc(-c2cccc(Cl)c2)o1)S(=O)(=O)c1ccccc1 ?
FBPA Giardia inh: 6%; RE007 growth inh: -12%; Sm TGR inh: 18µM*; AmpC inh no detg: 2%; AmpC detergent: 5%

Results for O=C1C2CC=C(Cl)CC2C(=O)N1CC1OCCc2ccccc21 (stereo not given) ?
FBPA Giardia inh: -15%; RE007 growth inh: -17%; Sm TGR inh: 79µM*; AmpC inh no detg: -2%; AmpC detergent: -3%

What do the screens show for `Cc1ccc(CNC(=O)[C@H]2O[C@@H](n3ccc(N)nc3=O)[C@H](O)[C@@H]2O)o1`?
RE007 growth inh: 38%

Results for CSc1ncc(Cl)c(C(=O)Nc2ccc(C)c(C)c2)n1 ?
FBPA Giardia inh: -3%; RE007 growth inh: -4%; Sm TGR inh: 5%; AmpC inh no detg: -21%; AmpC detergent: -8%

How did O=C(CN1C(=O)/C(=C/c2ccco2)SC1=S)NC1CCS(=O)(=O)C1 (stereo not given) do in these assays?
FBPA Giardia inh: inconclusive; RE007 growth inh: -1%; Sm TGR inh: 20µM*; AmpC inh no detg: -27%; AmpC detergent: inconclusive

How did COc1ccc(-c2cc(C)no2)cc1S(=O)(=O)NCc1ccco1 do in these assays?
Sm TGR inh: 32µM*; AmpC detergent: -7%
